From PubChem BioAssay (EPA / NIEHS)
Results filed as inconclusive are left out. Activity calls are given as the source filed them. The calls were made as follows, unless noted: active = hit-call score of the fitted dose curve at least 0.9, where 1 is the maximum; inactive = score below 0.9.

Experiments:
[1] = Tanguay_ZF_120hpf_MUSC: Oregon State University Tanguay Lab 120 Hour Post-fertilization zebrafish Assay for Muscle Malformation (AID 2284401)
In short: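 Scored as a binary brightfield endpoint at 120 hpf, fitted versus DMSO. Single dechorionated wild-type (Tropical 5D) zebrafish embryos per well, statically exposed at 28C from 6 hpf onward with final DMSO 0.64%.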

[2] = CCTE_Shafer_MEA_dev_firing_rate_mean: CCTE's Neural Network Formation Assay for Mean Firing Rate, Shafer Lab (AID 2284031)
In short: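 Read-out: spike count/recording length, averaged over active electrodes, then AUC across days 5, 7, 9, 12. Rat cortical cultures on MEA; continuous 12-day exposure, media and treatment renewed DIV 5, 9; DMSO baseline.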

[3] = CCTE_Shafer_MEA_dev_per_burst_spike_percent: CCTE's Neural Network Formation Assay for Percent of Spikes in a Burst, Shafer Lab (AID 2284032)
In short: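 Value is trapezoidal AUC over recordings on days 5, 7, 9 and 12 of the well-mean fraction of spikes falling in single-electrode bursts; rat cortical cultures exposed continuously from plating, treatment renewed DIV 5 and 9, fitted downward against DMSO.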

[4] = CCTE_Shafer_MEA_dev_burst_rate: CCTE's Neural Network Formation Assay for Burst Rate, Shafer Lab (AID 2284042)
In short: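 Cells plated, treated day 0; recorded DIV 5, 7, 9, 12; fed and re-treated DIV 5, 9. Endpoint: bursts per recording time, active-electrode well mean, trapezoidal AUC, fitted in decreasing direction against DMSO baseline.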

[5] = CCTE_Shafer_MEA_dev_per_burst_interspike_interval: CCTE's Neural Network Formation Assay for Burst Interspike Interval, Shafer Lab (AID 2284044)
In short: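 Readout is the average time between spikes inside single-electrode bursts, taken as a well mean across bursting electrodes. Cortical neurons from rat developed networks on MEA plates under continuous 12-day exposure; recordings on days 5, 7, 9 and 12 were integrated by trapezoidal AUC.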

[6] = CCTE_Shafer_MEA_dev_burst_duration_mean: CCTE's Neural Network Formation Assay for Mean Burst Duration, Shafer Lab (AID 2284045)
In short: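 Network-formation assay in primary rat cortical neurons; treatment spans twelve days of development. Mean burst duration per well is integrated by trapezoidal AUC and fitted in the loss-of-signal direction against DMSO baseline.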

[7] = CCTE_Shafer_MEA_dev_interburst_interval_mean: CCTE's Neural Network Formation Assay for Mean Interburst Interval, Shafer Lab (AID 2284046);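 also: well-mean interburst interval of bursting electrodes as AUC over four recording days; curve fitted for decrease in interburst interval relative to DMSO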
In short: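 Developing rat cortical networks on 48-well MEAs receive compound from the day of plating. Burst intervals from each active electrode are averaged per well, and AUC over the recording days is fitted in the negative direction against DMSO.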

[8] = CCTE_Shafer_MEA_dev_inter_network_spike_interval_mean: CCTE's Neural Network Formation Assay for Mean Inter-network Spike Interval, Shafer Lab (AID 2284047)
In short: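 Rat cortical cultures, 1.5 x 10^5 cells/well on 48-well MEA plates; continuous exposure days 0–12, medium and compound refreshed DIV 5, 9. Mean time between consecutive network-spike peaks; AUC across DIV 5/7/9/12; DMSO baseline, negative fitting direction.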

[9] = CCTE_Shafer_MEA_dev_network_spike_number: CCTE's Neural Network Formation Assay for Number of Network Spikes, Shafer Lab (AID 2284048)
In short: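 Extracellular recordings from 16-electrode wells track network formation in rat cortical cultures under continuous treatment from plating. The endpoint is network spike number, expressed as AUC across DIV 5–12 relative to DMSO vehicle.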

[10] = CCTE_Shafer_MEA_dev_spike_duration_mean: CCTE's Neural Network Formation Assay for Mean Spike Duration, Shafer Lab (AID 2284051);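 also: mean network spike duration pooled as area under curve over DIV 5 to 12 recordings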
In short: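 Readout is the average length of network spikes, clustered firing across electrodes, summed over DIV 5, 7, 9 and 12 as area under the curve. Neurons from rat cortex developed networks on MEA plates under continuous 12-day exposure.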

[11] = CCTE_Shafer_MEA_dev_network_spike_duration_std: CCTE's Neural Network Formation Assay for Standard Deviation of Network Spike Duration, Shafer Lab (AID 2284052);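 also: area under curve of spike duration SD across recording days 5 to 12; hits are decreases in network spike duration SD versus DMSO vehicle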
In short: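 Read-out is the trapezoidal area-under-the-curve across recordings made on days 5, 7, 9 and 12, fitted in the negative direction against DMSO baseline. Neurons were primary rat cortical cells treated from day 0, with treatment renewed at each feed.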

[12] = CCTE_Shafer_MEA_dev_per_network_spike_spike_number_mean: CCTE's Neural Network Formation Assay for Mean Number of Spikes in a Network Spike, Shafer Lab (AID 2284053)
In short: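 Continuous twelve-day exposure of developing rat cortical networks grown over 16 microelectrodes per well; spontaneous firing is captured at four time points, and the per-network-spike spike number is integrated over development by trapezoidal AUC.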

[13] = CCTE_Shafer_MEA_dev_per_network_spike_spike_percent: CCTE's Neural Network Formation Assay for Percent of Spikes in a Network Spike, Shafer Lab (AID 2284054)
In short: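 Developing networks of rat cortical neurons are dosed at day 0 and recorded extracellularly four times up to day 12. The endpoint is the area under the curve of percent spikes in network spikes, fitted in the negative direction relative to DMSO.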

[14] = CCTE_Shafer_MEA_dev_LDH: CCTE's Lactate Dehydrogenase Assay for Cytotoxicity in the Neural Network Formation Assay, Shafer Lab (AID 2284068; active = hit-call score of the fitted dose curve at least 0.9, where 1 is the maximum;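 also: exposure for twelve days from plating with re-dosing on DIV 5 and 9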)
In short: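 Cytotoxicity companion to network-formation recordings: rat cortical neurons received compound over 12 days of development, re-dosed at DIV 5 and 9 feeds. Viability was inferred from LDH enzyme activity relative to DMSO.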

[15] = CCTE_Shafer_MEA_dev_mutual_information_norm: CCTE's Neural Network Formation Assay for Mutual Information Normalization, Shafer Lab (AID 2284091)
In short: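 Exposure of primary rat cortical neurons began at plating and ran to DIV 12, with full media and treatment renewal after DIV 5 and 9 recordings. Mutual information AUC (DIV 5–12) was analysed for loss versus DMSO.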

[16] = CCTE_Shafer_MEA_dev_correlation_coefficient_mean: CCTE's Neural Network Formation Assay for Mean Correlation Coefficient, Shafer Lab (AID 2284093)
In short: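 Read-out: well-mean correlation coefficient of spike trains between electrode pairs, collapsed over four recording days as trapezoidal area-under-the-curve. Developing rat cortical neuron networks grown on MEAs received test chemical continuously from plating.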

[17] = CCTE_Mundy_HCI_Cortical_Synap_Neur_Matur_NeuriteSpotCountPerNeuriteLength: CCTE's Synaptogenesis and Neurite Maturation Assay in rat cortical cells for Neurite Spot Count per Neurite Length, Mundy Lab (AID 2284210)
In short: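 Neurite-associated synapse density (synaptophysin puncta per unit neurite length) is measured by fluorescence high-content imaging in rat cortical cultures treated from DIV 7 and fixed at DIV 12, with DMSO as negative control.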

[18] = CCTE_Mundy_HCI_Cortical_NOG_NeuriteCount: CCTE's Neurite Outgrowth Assay in rat cortical cells for Neurite Count, Mundy Lab (AID 2284212);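 also: cells fixed about two days after chemical exposure began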
In short: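 Rat cortical primary cells; compound added 2 h post-plating, 1/10 dilution of working solution. Anti-betaIII-tubulin/AF488 ICC; ArrayScan neurite count vs DMSO.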

[19] = CCTE_Mundy_HCI_Cortical_NOG_NeuriteLength: CCTE's Neurite Outgrowth Assay in rat cortical cells for Neurite Length, Mundy Lab (AID 2284213)
In short: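 First, rat primary cortical cells were plated and, 2 h later, given test chemical as a 1/10 dilution. Finally, βIII-tubulin immunostaining enabled automated imaging of neurite length.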

[20] = CCTE_Mundy_HCI_Cortical_Synap_Neur_Matur_NeuriteSpotCountPerNeuron: CCTE's Synaptogenesis and Neurite Maturation Assay in rat cortical cells for Neurite Spot Count per Neuron Count, Mundy Lab (AID 2284215)
In short: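 Read-out: neurite-associated synaptophysin puncta per neuron, imaged by high-content analysis after MAP2, synaptophysin and Hoechst staining. Rat primary cortical cultures, dosed DIV 7 through DIV 12; DMSO served as baseline.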

[21] = CCTE_Mundy_HCI_Cortical_Synap_Neur_Matur_SynapseCount: CCTE's Synaptogenesis and Neurite Maturation Assay in rat cortical cells for Synapse Count, Mundy Lab (AID 2284218)
In short: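 Read-out: synapse number per neuron, automated high-content imaging of fixed cells immunostained for MAP2 and synaptophysin plus Hoechst nuclei. Rat primary cortical cultures, AraC at DIV 5, chemical dosing DIV 7–12. Positive-direction fit relative to DMSO.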

[22] = CCTE_Mundy_HCI_hN2_NOG_NeuriteCount: CCTE's Neurite Outgrowth Assay in human hN2 cells for Neurite Count, Mundy Lab (AID 2284219; active = hit-call score of the fitted dose curve at least 0.9, where 1 is the maximum)
In short: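 In this morphology assay, hNP1-derived neurons received test chemical 2 h post-plating and were fixed two days later in warm paraformaldehyde/sucrose containing Hoechst 33342. Neurites, labelled by rabbit anti-βIII-tubulin (1:800) and Alexa Fluor-488 (1:500), were counted automatically.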

[23] = CCTE_Mundy_HCI_hN2_NOG_NeuriteLength: CCTE's Neurite Outgrowth Assay in human hN2 cells for Neurite Length, Mundy Lab (AID 2284220; active = hit-call score of the fitted dose curve at least 0.9, where 1 is the maximum)
In short: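 Using βIII-tubulin immunofluorescence and Hoechst nuclear counterstain, this component quantifies neurite length in hNP1-derived neurons.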

[24] = CCTE_Mundy_HCI_Cortical_Synap_Neur_Matur_NeuriteCount: CCTE's Synaptogenesis and Neurite Maturation Assay in rat cortical cells for Neurite Count, Mundy Lab (AID 2284222)
In short: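 Chemical exposure runs DIV 7–12 in rat cortical cultures, glia suppressed by AraC at DIV 5; measurement is at DIV 12. Imaging-derived neurite counts are fitted against DMSO baseline.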

[25] = CCTE_Mundy_HCI_Cortical_Synap_Neur_Matur_CellBodySpotCount: CCTE's Synaptogenesis and Neurite Maturation Assay in rat cortical cells for Cell Body Spot Count, Mundy Lab (AID 2284223)
In short: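 Read-out: cell body-associated synaptophysin puncta per neuron, imaged after MAP2, synaptophysin and Hoechst staining. Rat cortical cells, AraC DIV 5, chemical dosing DIV 7, fixation DIV 12. Activity fitted in positive direction relative to DMSO baseline.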

[26] = CCTE_Mundy_HCI_hNP1_Casp3_7: CCTE's Caspase-Glo 3/7 Assay in human neuroprogenitor cells for Apoptosis, Mundy Lab (AID 2284240)
In short: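 Neuroepithelial-lineage stem cells from WA09 embryonic cells were treated with chemicals after 40–44 h of culture. Twenty-four hours later, caspase-3/7 activation was detected luminescently after a 30 min room-temperature reagent step, with DMSO as baseline.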

[27] = CCTE_Mundy_HCI_hNP1_CellTiter: CCTE's Cell Titer-Glo 2 Assay in human neuroprogenitor cells for Viability, Mundy Lab (AID 2284241; active = hit-call score of the fitted dose curve at least 0.9, where 1 is the maximum)
In short: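 Measures ATP content in human neural progenitors derived from WA09 embryonic cells. Read-out at 26.5 hours after dosing, with DMSO serving as the negative control and baseline.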

Measured: outcome

C=CC(=O)OCCC(F)(F)C(F)(F)C(F)(F)C(F)(F)C(F)(F)C(F)(F)C(F)(F)C(F)(F)F
inactive: [1]

C=CCN1CC[C@]23c4c5ccc(O)c4O[C@H]2C(=O)CC[C@@]3(O)[C@H]1C5
not listed: [1]
inactive: all other assays above
